Rows were chosen to be rich in hits. Some 10% of all compounds tested hit in one or more screens of this group.
HP1b binding inh: inhibitors of HP1-beta chromodomain binding to methylated histone tails; P83916; AlphaScreen HP1-beta / biotin-H3K9me3 peptide binding; Potency, µM (top dose mostly 114 µM), most hits filed as inhibitors; actives 0.56% (n = 390,000); also: nearly all actives have a fitted effect of over 70% in size
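HP1-beta protein (50 nM final) preincubated 30 min at room temperature with biotinylated H3(1-18)K9me3 peptide (50 nM) in PBS pH 7.4, 0.01% Tween-20, then compound added for 30 min. AlphaScreen streptavidin donor/nickel chelate acceptor beads (10 ug/mL final), 30 min dark, luminescence read.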
G9a inh-1: inhibitors of human histone lysine methyltransferase G9a; G9a H3K9 monomethylation, AlphaScreen, 2 h; Potency, µM (highest dose often 102 µM), hits mostly inhibitors; actives 8.8% (n = 350,000); AID 504332; also: nearly all actives have a fitted effect of over 75% in size
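Quantitative HTS format: methyltransferase activity on a biotin-tagged H3K9 peptide is measured by AlphaScreen, using a rabbit anti-monomethyl-H3K9 antibody with streptavidin donor and anti-IgG acceptor beads. Final levels are 20 nM enzyme, 500 nM peptide, 20 uM SAM; 2 h RT.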
GLS inh: blocks human kidney-isoform glutaminase activity | O94925 | GLS enzymatic activity, qHTS titration | Potency, µM (doses to about 45.5 µM), most hits filed as inhibitors | actives 0.21% (n = 410,000)
Target sequence (O94925 whole entry, looked up, canonical isoform): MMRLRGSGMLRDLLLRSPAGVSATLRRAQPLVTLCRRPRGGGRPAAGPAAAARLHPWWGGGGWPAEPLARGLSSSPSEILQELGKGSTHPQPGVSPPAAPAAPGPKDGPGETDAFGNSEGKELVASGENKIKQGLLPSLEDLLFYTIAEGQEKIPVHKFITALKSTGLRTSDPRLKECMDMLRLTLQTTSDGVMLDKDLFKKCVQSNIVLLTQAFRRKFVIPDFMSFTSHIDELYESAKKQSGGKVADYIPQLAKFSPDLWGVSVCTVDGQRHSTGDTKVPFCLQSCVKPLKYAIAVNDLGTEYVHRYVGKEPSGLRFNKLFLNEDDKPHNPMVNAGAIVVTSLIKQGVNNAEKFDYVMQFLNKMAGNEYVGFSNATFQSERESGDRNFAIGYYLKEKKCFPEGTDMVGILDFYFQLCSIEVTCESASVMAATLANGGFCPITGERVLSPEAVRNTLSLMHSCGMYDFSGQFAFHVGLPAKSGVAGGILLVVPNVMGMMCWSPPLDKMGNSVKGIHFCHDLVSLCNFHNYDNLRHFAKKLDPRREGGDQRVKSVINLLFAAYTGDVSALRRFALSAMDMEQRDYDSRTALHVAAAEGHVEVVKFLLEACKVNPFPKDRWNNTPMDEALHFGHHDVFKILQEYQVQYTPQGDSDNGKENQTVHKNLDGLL
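hKGA in 45 mM KH2PO4 pH 8.2, 0.02% Tween-20 with pin-transferred compounds; 1 mM L-glutamine (stock) plus glutamate oxidase/HRP/Amplex Red coupling added. Fluorescence read initially and after 30 min at RT.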
JMJD2A Tudor: JMJD2A Tudor domain (human) inhibition | AlphaScreen JMJD2A-Tudor / H3K4me3 peptide binding | Potency, µM (highest dose often 114 µM), hits mostly inhibitors | actives 4.4% (n = 390,000) | AID 504339; also: nearly all actives have a fitted effect of over 50% in size
BAZ2B block: inhibitors of human BAZ2B bromodomain. Q9UIF8. AlphaScreen BAZ2B-H3K14Ac peptide displacement. Potency, µM (top dose mostly 114 µM), hits mostly inhibitors. actives 4.4% (n = 360,000). AID 504333; also: nearly all actives have a fitted effect of over 60% in size
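BAZ2B (50 nM) with biotin-H3(5-23)K14Ac peptide (50 nM) in PBS pH 7.4, 0.01% Tween-20, preformed 30 min, then compound 30 min at room temperature; top concentration 110uM. AlphaScreen streptavidin donor/nickel chelate acceptor beads (10 ug/mL final), 20 min dark, signal read.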
JMJD2E inh: confirmation of inhibitors of human JMJD2E demethylase | shares compounds with JMJD2A Tudor | actives 93% (n = 140) | Potency, µM (top dose mostly 56.8 µM), hits mostly inhibitors | Recombinant JMJD2E, FDH-coupled NADH fluorescence (FDH is formaldehyde dehydrogenase)
FDH inh: FDH (Pseudomonas putida) inhibition counter-screen. AID 2680. Potency, µM (titrated, usually from 56.7 µM), hits mostly inhibitors. actives 10% (n = 140). shares compounds with JMJD2A Tudor. FDH enzyme assay, NADH fluorescence kinetic
G9a inh-2: confirmation of human histone methyltransferase G9a inhibitors | shares compounds with JMJD2A Tudor | G9a H3K9 monomethylation, AlphaScreen, 2 h | Potency, µM, most hits filed as inhibitors | actives 89% (n = 370) | AID 588344; also: nearly all actives have a fitted effect of over 65% in size
RGS4 confirm: inhibits human RGS4, hit validation; shares compounds with JMJD2A Tudor; RGS4 GAP activity, Transcreener GDP fluorescence polarization; Potency, µM, actives largely listed as inhibitors; actives 80% (n = 25); AID 602388
GLS confirm: confirmation of human glutaminase inhibitors. shares compounds with GLS inh. biochemical glutaminase enzyme inhibition assay. Potency, µM (series often up to 46.1 µM), usual class: inhibitors. 35 tested, under 10 active. AID 624261; calls by dose curve
HRP GOx counter: inhibits HRP glutamate oxidase coupled readout, glutaminase counter-screen. shares compounds with GLS inh. HRP/glutamate oxidase coupled Amplex Red fluorescence counterscreen. activity change, negative = inhibition, % at 46.1 µM. 35 tested, under 10 active. AID 624262
GLS HEK tox: HEK-293 cytotoxicity, glutaminase hit confirmation; shares compounds with GLS inh; AID 624264; 35 tested, under 10 active; activity change, negative = cytotoxicity, % at 46.1 µM; HEK-293 viability, CellTiter-Glo luminescence, 24 h
Each line names hits and unclear results; the compound was inactive in the other large screens (follow-up assays come after a bar, where shown). Unless noted, calls follow the shape of the dose curve; as a rule, active = well fitted curve in the direction sought with a large enough effect; inconclusive = small, poorly fitted or top-dose-only effect, or another doubt; inactive = no such curve, though single readings can be large; an effect the other way counts as inactive or inconclusive.

CSc1nnc(C2CCCN2)n1C (centres undefined)	G9a inh-1 2.51µM, JMJD2A Tudor inconclusive, BAZ2B block 17.8µM | G9a inh-2 4.48
CCN(CC)c1ccc(NC(=O)c2ccc(Br)o2)cc1	HP1b binding inh inconclusive, G9a inh-1 2.24µM, JMJD2A Tudor 44.7µM, BAZ2B block 50.1µM | G9a inh-2 7.1
COc1cccc(NC=C2C(=O)OC(C)(C)OC2=O)c1	none
CCOc1cc(CNc2ccccc2SC)ccc1O	G9a inh-1 inconclusive, BAZ2B block 56.2µM (no result: HP1b binding inh, GLS inh, JMJD2A Tudor) | G9a inh-2 7.96
CCCn1c(CNc2ccccc2O)nc2ccccc21	G9a inh-1 inconclusive, JMJD2A Tudor inconclusive, BAZ2B block inconclusive | G9a inh-2 11.2
Cc1cccc(NC(=O)C2SC(=Nc3c(C)cccc3C)C(C(=O)N3CCOCC3)=C2N)c1 (centres undefined)	G9a inh-1 1.58µM, JMJD2A Tudor inconclusive | G9a inh-2 15.9
COc1cc(C2Nn3c(nnc3-c3ccccc3OC)S2)ccc1O (centres undefined)	HP1b binding inh inconclusive, G9a inh-1 0.631µM, JMJD2A Tudor 2.24µM | G9a inh-2 0.252
COc1ccccc1NC(=O)c1c(NCc2ccc(OC)c(OC)c2OC)sc2c1CCC2	G9a inh-1 inconclusive
c1ccc(-c2ccc(N3CCCC4(CCNCC4)C3)cc2)cc1	none (no result: HP1b binding inh, GLS inh, JMJD2A Tudor, BAZ2B block) | RGS4 confirm 26.7
COC(=O)c1ccccc1NC(=O)Cn1c(SC)c(F)cnc1=O	G9a inh-1 0.562µM | G9a inh-2 8.93
CCC(C(=O)NC1CCCC1)N(C(=O)Cn1nnc(-c2ccc(C)cc2)n1)C1CCCC1 (centres undefined)	none (no result: G9a inh-1, BAZ2B block)
O=C(Nc1ccc(N2CCCC2)cc1)c1ccc(Br)o1	G9a inh-1 2.24µM, JMJD2A Tudor inconclusive, BAZ2B block inconclusive | G9a inh-2 0.71
O=C(COC(=O)C1CC1)Nc1ccc(N=Nc2ccccc2)cc1	none
OCCN(CC#CCC(O)(c1ccccc1)C1CCCC1)CCO (centres undefined)	none
CCC(C)Sc1cc(C)c(C#N)c2nc3ccccc3n12 (centres undefined)	none
Oc1ccccc1C=NC1=NN(c2cccc(C(F)(F)F)c2)CC1	G9a inh-1 1µM, JMJD2A Tudor inconclusive, BAZ2B block inconclusive | G9a inh-2 0.796
COc1ccc(NS(=O)(=O)c2cc(NC(=O)[C@H](C)NC(N)=O)ccc2N2CCCC2)cc1	GLS inh 15.8µM (no result: G9a inh-1, BAZ2B block) | GLS confirm inactive | HRP GOx counter inconclusive | GLS HEK tox inactive
COc1ccc(OC)c(S(=O)(=O)Nc2cc3c4c(c2)CCC(=O)N4CCC3)c1	none
Oc1c(CN2CCOCC2)ccc2ccccc12	G9a inh-1 2.24µM, JMJD2A Tudor inconclusive | G9a inh-2 1.26
O=C(CSc1ncn[nH]1)c1cccc([N+](=O)[O-])c1	G9a inh-1 25.1µM, JMJD2A Tudor 28.2µM | JMJD2E inh 10µM | FDH inh 0.891µM
